Bioassay records: PubChem BioAssay, several laboratories
CYP2C9 inh – blockers of cytochrome P450 2C9 activity – biochemical, luminescence, ADME assay, primary screen; 96,000 compounds, 20% hits; P11712; inhibition, % at 5 µM; AID 777, 2007; CYP2C9 Supersomes, luciferin-H conversion;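 active = blocking of liver enzyme CYP2C9 beyond about 50% at 5 µM, limit read from the data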
CYP2C19 activ – human CYP2C19 activators, primary screen, biochemical, luminescence | Cytochrome P450 2C19 (Homo sapiens), P33261 | recombinant CYP2C19, luciferin-H EGE luminescence; hits give high values; 0 = fully inhibited enzyme, 1 = untreated enzyme | activation factor at 5 µM | 96,000 tested, under 10 active | AID 1025, 2008;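 active = activation factor of at least 2 at 5 µM in the primary screen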;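 also: 0 = wells with 2.5 mM tranylcypromine and 1 = vehicle-only wells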
Target sequence (P33261 whole entry, looked up): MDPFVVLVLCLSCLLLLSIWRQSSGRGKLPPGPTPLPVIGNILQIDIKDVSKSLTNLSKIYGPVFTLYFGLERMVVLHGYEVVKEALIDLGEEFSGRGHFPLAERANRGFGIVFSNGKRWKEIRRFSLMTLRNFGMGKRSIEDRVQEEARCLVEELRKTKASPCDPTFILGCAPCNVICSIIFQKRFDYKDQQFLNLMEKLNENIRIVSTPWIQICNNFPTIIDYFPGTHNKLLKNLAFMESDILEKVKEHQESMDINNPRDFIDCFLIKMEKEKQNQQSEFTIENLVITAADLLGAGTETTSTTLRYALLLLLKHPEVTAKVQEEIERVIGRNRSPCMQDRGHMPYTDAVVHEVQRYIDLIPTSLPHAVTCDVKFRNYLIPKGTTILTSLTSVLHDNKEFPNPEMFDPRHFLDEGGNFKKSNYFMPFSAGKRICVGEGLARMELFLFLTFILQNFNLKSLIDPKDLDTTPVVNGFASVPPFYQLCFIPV
PostGolgi yeast – phenotypic screen on post-Golgi transport, primary screen. post-Golgi transport phenotypic cell assay. inhibition, % at 10 µM. 98,000 compounds, 0.9% hits. AID 739, 2007;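 also: yeast cells grown in 1536-well plates; yeast grown about 18 h at 30C before absorbance read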
PostGolgi ctrl – growth inhibition of yeast control strain, primary screen, counter-screen for post-Golgi transport modulator project | inhibition, % at 10 µM | efflux-deficient yeast background strain, growth absorbance A615, 16 h | 98,000 compounds, 5% hits
CYP2C19 inhib – blockers of cytochrome P450 2C19 activity – biochemical, luminescence, ADME assay, primary screen | P33261 | CYP2C19 Supersomes, luciferin-H EGE luminescence, 30 min | inhibition, % at 5 µM | 96,000 compounds, 21% hits | AID 778, 2007;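 active = CYP2C19 inhibition above a set limit at 5 µM in the primary screen, cut at about 50% in these data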;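 also: plate controls were negative control wells for no effect and 2.5 mM tranylcypromine positive control for full effect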
CYP2C9 act – human CYP2C9 activators, primary screen, biochemical, luminescence; recombinant CYP2C9, luciferin-H conversion; hits give high values; factor 1 = untreated enzyme, 0 = blocked; 96,000 compounds, 1.4% hits; AID 1024, 2008; Cytochrome P450 2C9 (Homo sapiens), P11712; activation factor at 5 µM;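 active = activation factor of 2 or more for CYP2C9 at a 5 µM dose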;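 also: 0 = sulfaphenazole-blocked wells and 1 = vehicle-only wells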
The depositor's hits bear a star; nt = no result given. In the library only some 32% were active in any assay of this set; here they are far more common. Rule as the data show it, unless noted: active = inhibition above about 30%; inactive = the rest.

SMILES	CYP2C9 inh	CYP2C19 activ	PostGolgi yeast	PostGolgi ctrl	CYP2C19 inhib	CYP2C9 act
O=C(CNC1CCCCC1)N1CCC2(CC1)OCCO2	-22.3	0.9	-1.0	0.0	9.2	1.2
CCOC(=O)c1c(C)n(Cc2ccco2)c2ccc(O)cc12	28.4	0.4	-8.3	14.1	55.5*	0.7
CCCCn1c(O)c(C(C)=NCCCn2ccnc2)c(=O)[nH]c1=O	90.2*	0.7	0.6	4.0	32.7	0.1
FC(F)(F)c1ccc2c(c1)N(CCCN1CCN(CCCl)CC1)c1ccccc1S2	-6.3	0.5	-2.0	-1.2	50.4*	1.1
CC(=NCCCN1CCOCC1)c1c(O)[nH]c(=O)[nH]c1=O	2.8	1	-1.4	2.0	2.9	1
O=C(Nc1ccc(C(F)(F)F)cc1)c1cccn(Cc2ccc3c(c2)OC(F)(F)O3)c1=O	11.6	1.2	-5.2	20.9	-18.3	0.9
O=C(CSc1ccccc1)N1CCC2(CC1)OCCO2	23.2	0	3.3	16.0	98.1*	0.8
CC(C(=O)c1c[nH]c2ccccc12)N1CCSCC1 (configuration not stated)	15.4	0.6	2.6	-8.5	40.2	0.8
O=C(c1ccc(CS(=O)(=O)c2ccc(Br)cc2)o1)N1CCC2(CC1)OCCO2	53.6*	0.6	1.4	-1.5	41.6	0.5
O=C(Nc1ccccc1OC(=O)N1CCCCC1)N1CCCCC1	-6.3	0.9	7.8	16.9	9.2	1.1
O=C(c1ccc(CS(=O)(=O)c2ccccc2)o1)N1CCC2(CC1)OCCO2	46.7	0.2	4.4	7.4	81.3*	0.5
COc1ccc(-n2c(SC)nc3ccccc3c2=O)cc1	12.2	0.8	-12.7	18.2	17.6	0.9
Cc1c(C(=O)N2CCC3(CC2)OCCO3)oc2ccc(S(=O)(=O)N3CCOCC3)cc12	-11.9	1.1	-1.6	-3.2	-7.4	1.1
O=C(CCN1C(=O)COc2ccccc21)N1CCC2(CC1)OCCO2	-12.1	0.1	-2.4	-6.0	86.9*	1.1
Cc1ccc2c(c1)CC1(CN2C)C(=O)NC(=O)N(c2cc(C)ccc2C)C1=O (configuration not stated)	58.9*	0.8	-4.0	7.6	23.3	0.4
C=CCn1c(O)c(C(=O)CCCCCC)c(=O)[nH]c1=O	57.3*	0.9	8.7	-4.0	5.4	0.4
O=C(Nc1cccc(C(F)(F)F)c1)c1cccn(Cc2ccc3c(c2)OC(F)(F)O3)c1=O	64.8*	0.8	7.8	31.9*	20.4	0.4
O=c1c2ccccc2nc(N2CCCC2)n1-c1ccc(Cl)cc1	13.4	0.3	-3.4	17.6	67.4*	0.9
CCn1nc(-c2cccs2)nc2c(=O)n(C)c(=O)nc1-2	91.1*	0	104.6*	99.7*	98.7*	0.1
Cc1nn(C)c(C)c1P(=S)(c1c(C)nn(C)c1C)N(C)C	2.2	0.9	9.9	40.4*	6.4	1
O=c1[nH]c(=S)n(CCC2=CCCCC2)c(O)c1C=NC1CCN(Cc2ccccc2)CC1	40.4	0.7	37.4*	94.0*	29.3	0.6
Cc1ccc(OCC(=O)N2CCN(CC3CC4C=CC3C4)CC2)cc1 (configuration not stated)	14.8	0.8	-2.3	16.0	21.0	0.9
CCOC(=O)C1C2NC(=O)N(Cc3ccccc3)C1(C)Oc1c(OC)cccc12 (configuration not stated)	16.0	0.8	7.5	16.4	18.6	0.8
Cn1c(O)c(C=NCCCNC2CCCCC2)c(=O)n(C)c1=O	nt	nt	3.7	4.3	nt	nt
CC(C)Oc1ccc(Cc2c(O)[nH]c(=O)[nH]c2=O)cc1	-5.6	1.1	4.3	3.5	-9.0	1.1
SMILES	CYP2C9 inh	CYP2C19 activ	PostGolgi yeast	PostGolgi ctrl	CYP2C19 inhib	CYP2C9 act
CCCCn1c(O)c(C(C)=NCCCN(C)C)c(=O)[nH]c1=O	-19.8	1.1	3.3	17.8	-11.5	1.2
CCOc1cc(C2NCc3ccccc3-n3cccc32)ccc1O (configuration not stated)	74.6*	0.4	7.3	8.4	60.8*	0.3
O=C(CN1C(=O)CCSc2ccccc21)N1CCC2(CC1)OCCO2	-11.8	1	3.0	9.5	3.9	1.1
O=C(CCS(=O)(=O)c1ccc(Br)cc1)N1CCC2(CC1)OCCO2	13.7	0.9	-0.3	1.5	11.1	0.9
CCCCn1c(O)c(C=Nc2c(C)n(C)n(-c3ccccc3)c2=O)c(=O)[nH]c1=O	-3.4	1	0.5	-2.4	1.4	1
O=c1[nH]c(=O)n(C2CCCCCC2)c(O)c1C=NC1CCN(Cc2ccccc2)CC1	-14.2	1.2	-2.8	17.8	-22.7	1.1
CCCCCCN=C(C)c1c(O)n(CCCC)c(=O)[nH]c1=O	65.5*	0.5	8.5	38.1*	54.6*	0.3
COc1ccc(Cn2c(O)c(C=NCCCn3ccnc3)c(=O)[nH]c2=O)cc1	62.8*	1	-1.1	1.3	4.9	0.4
Cc1ccc(-c2cc(C(F)F)n3ncc(C(=O)N4CCC5(CC4)OCCO5)c3n2)cc1	47.2	1	-2.1	22.7	4.7	0.5
CC1CN=C(Nc2ccc(N(C)C)cc2)S1 (configuration not stated)	3.1	0.4	3.6	7.7	56.1*	1
CCOc1ccc(C2(C#N)CC[N+](C)(C)CC2)cc1	-5.8	1	8.3	16.1	-1.0	1.1
CCOc1cc(/C=C2/C(=O)NC(=O)N(c3ccc(CC)cc3)C2=O)ccc1OC(=O)c1cccs1	18.7	0.4	3.4	-1.2	58.7*	0.8
COc1cccc(N2C(=O)NC(=O)C3(Cc4cc(C)ccc4N(C)C3)C2=O)c1 (configuration not stated)	83.9*	0.6	-1.3	-11.8	36.9	0.2
Cc1nc2nc(SCC(=O)N3CCC4(CC3)OCCO4)nn2c(C)c1Cc1ccccc1	23.4	0.7	0.3	1.2	31.1	0.8
CCCCn1c(O)c(C(C)=NCCCN(CC)CC)c(=O)[nH]c1=O	11.5	1	-2.9	-0.1	-1.4	0.9
CCCCCCn1c(O)c(C=NCCCn2ccnc2)c(=O)[nH]c1=O	93.4*	0.6	-6.1	4.3	40.0	0.1
COC(=O)c1c(C)n(Cc2ccc3c(c2)OCO3)c2ccc(O)cc12	78.9*	0.2	-0.2	17.2	81.6*	0.2
CCCCN1C(=O)NC(=O)C2(Cc3cc(C)ccc3N(C)C2)C1=O (configuration not stated)	26.0	0.7	19.8	-2.6	30.9	0.7
Cc1c(C(=O)N2CCC3(CC2)OCCO3)oc2ccccc12	-13.2	0	-15.1	0.1	97.6*	1.1
